Only a selection was taken, and hits are over-represented in it overall.
RmlC RmlD mix: inhibitors of RmlC and RmlD coupled enzymes; RmlC/RmlD coupled enzyme inhibition, 384-well mixture HTS; inhibition, % at 5.5 µM; AID 1532; actives 0.39% (n = 110,000); in the data active = inhibition above about 30%, passing the limit was not always enough; inconclusive = no clear call, values can overlap the other calls
HIV RNase H inh-1: blocks HIV-1 RNase H cleavage of RNA/DNA duplex | inhibition, % at 10 µM | RT-RNase H RNA/DNA duplex cleavage, fluorescence | actives 1.9% (n = 65,000); in the data active = inhibition above about 50%
HIV RNase H inh-2: confirmation of HIV-1 reverse transcriptase RNase H inhibitors; shares compounds with HIV RNase H inh-1; Recombinant RT RNase H, fluorescent RNA/DNA duplex cleavage; inhibition, % at 10 µM; actives 39% (n = 1,000); in the data active = inhibition above about 48%; inconclusive = no clear call, values can overlap the other calls
An asterisk follows results filed as active; u = inconclusive; x = no result shown.

SMILES	RmlC RmlD mix	HIV RNase H inh-1	HIV RNase H inh-2
COc1cc(C(=O)Nc2cccc(-c3nncn3C)c2)cc(OC)c1OC	11	-1	x
COc1ccc2c(C)cc(=O)oc2c1C	-4	-10	x
CC(C)Cn1c(N)c(C(=O)COC(=O)c2cc(-c3ccco3)nc3ccccc23)c(=O)n(C)c1=O	x	86*	u
C/C=C/Cn1c(N2CCCCCC2)nc2c1c(=O)[nH]c(=O)n2C	x	87*	40
CC1(C)Oc2ccc(C(=O)NC3CCCC3)cc2N(CC(=O)NC2CCCCC2)C1=O	7	73*	48
CC(=O)Nc1nc(=S)ss1	3	64*	39
c1csc(C(c2nnnn2C2CCCC2)N2CCCC3(CCCCC3)C2)c1 (centres undefined)	2	x	x
Cc1cc(Cl)c(S(=O)(=O)N2CCN(c3ccc(F)cc3)CC2)cc1OCC(=O)NC1CCCCC1	16	x	x
Cc1ccc(C(=O)CSc2ccccn2)cc1	-14	-9	x
O=C(CCCn1c(SCC(=O)c2ccc(O)c(O)c2)nc2ccccc2c1=O)NCC1CCCO1 (centres undefined)	-8	95*	71*
COC(=O)Nc1nnc(-c2ccncc2)s1	11	67*	u
CCN1C(=O)C(CC(=O)Nc2ccc(Br)cc2)N(CCCc2ccccc2)C1=S (centres undefined)	2	x	x
O=C(Nc1nnc(-c2ccc3c(c2)CCCC3)o1)c1ccccc1	-12	x	x
CCOc1ccc(N2Cc3ccccc3C2)cc1	-8	73*	61*
COC(=O)c1ccc2c(c1)NC(=O)C(N1CCCC1)S2 (centres undefined)	7	4	x
CCOc1ccccc1-c1ccc(C(=O)NCc2ccccc2)o1	-33	x	x
COC(=O)c1sccc1-c1ccc(/C=N/OC(=O)c2ccccc2)o1	-23	x	x
COc1ccccc1N1CSC2=C(C#N)C(c3ccc(SC)cc3)CC(=O)N2C1 (centres undefined)	-2	81*	55*
N#C/C(=C\c1cn[nH]c1-c1ccccc1)C(=O)NC1CCCCCC1	5	x	x
CCOC(=O)c1c(C)n(-c2ccc(C)cc2)c2c(C(C(C)=O)C(=O)O)c(Br)c(O)c(O)c12 (centres undefined)	9	x	x
Cc1nc(C(N)=O)nc2ccccc12	-15	x	x
COCCNC(=S)NC12CC3CC(CC(C3)C1)C2	-13	x	x
Cc1ccc(C)n1-c1sc2c(c1C#N)CCCC2	27	x	x
S=C(c1ccc(-c2ccccc2Cl)o1)N1CCOCC1	-17	95*	51*
CCC(C)c1ccc2oc(-c3ccc(NC(=O)c4ncn[nH]4)cc3)nc2c1 (centres undefined)	-111	64*	71*
SMILES	RmlC RmlD mix	HIV RNase H inh-1	HIV RNase H inh-2
CC1(C)CC(=O)C(C(C2=C(O)CC(C)(C)CC2=O)c2cccc(O)c2)C(=O)C1 (centres undefined)	-10	2	x
O=C1c2ccccc2C(=O)N1CCC1=CCCCC1	-19	x	x
COc1ccc(Cc2nc(-c3cccs3)no2)cc1OC	3	72*	12
Cc1ccc2c(c1)CC1(CN2C)C(=O)OC2(CCCCC2)OC1=O	-8	-1	x
O=C(O)C1Sc2[nH]c(=O)sc2C2c3cc(Cl)ccc3OC(=O)C12 (centres undefined)	2	72*	20
CCOC(=O)c1c(NC(=O)c2cc(C3CC3)on2)sc(C(C)=O)c1C	x	68*	51
Cc1ccc(C2CC(=O)Nc3cc4c(cc32)OCO4)o1 (centres undefined)	8	x	x
O=c1[nH]c(-c2ccc(Cl)cc2)nc2c1cnn2-c1ccccc1	-8	9	x
COc1ccc(NC(=O)c2oc3ccccc3c2NC(=O)c2ccc(OC)c(OC)c2)c(OC)c1	x	6	x
CCOc1ccccc1N1CCN(S(=O)(=O)CC)CC1	-13	53*	0
N#Cc1c(-c2ccco2)c2c([nH]c1=S)CCCC2	-5	82*	36
CSCC[C@H](NC(=O)OC(C)(C)C)c1nnc(SCC=C(C)C)o1	-5	-1	x
COc1ccccc1NC(=O)c1nc[nH]c1C(=O)Nc1ccccc1OC	-5	83*	41
CCCCn1c(=O)[nH]c(=O)c2c1nc(-c1ccc(C#N)cc1)n2C1CCCC1	x	34	x
Cc1cc(Br)ccc1NC(=O)CNC(=O)CN(C)Cc1nc2ccccc2c(=O)[nH]1	-1	11	x
O=C(NCc1cccnc1)C(=O)NCC1OCCN1S(=O)(=O)c1ccc(F)cc1 (centres undefined)	5	x	x
Cc1ccc(NC(=O)Cn2nnc(C(=O)Nc3ccc(C)c(C)c3)c2N)cc1	-17	67*	59*
COC(=O)C1C(=O)N2CCCSC2=C(C#N)C1c1cccs1 (centres undefined)	-6	0	x
c1ccc(Cc2nn3c(COc4ccccc4)nnc3s2)cc1	26	93*	64*
O=C(Nc1nc(-c2ccco2)c(-c2ccco2)s1)C1CC(=O)N(c2ccc3c(c2)OCCO3)C1 (centres undefined)	-5	74*	0
Cc1nc2sc3c(c2c2nc(-c4ccco4)nn12)CC(C)(C)OC3	x	-10	x
NC(=O)c1cc(-c2ccccc2)sc1NC(=O)Cc1ccc(S(=O)(=O)N2CCOCC2)s1	-4	58*	67*
CCOC(=O)c1c(NC(=O)c2ccc(Cl)s2)sc(C)c1C	-107	20	x
O=c1oc(-c2ccco2)nc2ccccc12	-11	-1	x
COc1ccc2c(c1)C(C)(CCN)C(=O)N2C (centres undefined)	-10	x	x
SMILES	RmlC RmlD mix	HIV RNase H inh-1	HIV RNase H inh-2
Cc1ccc2nc(-c3cccc(S(=O)(=O)N(C)C)c3)cn2c1	10	-9	x
CCCC(=O)Nc1cc(OC)c(NC(=O)NC2CCCCC2)cc1OC	-8	53*	8
CCc1nnc(NC(=O)NCN2C(=O)C3C4C=CC(C4)C3C2=O)s1 (centres undefined)	-12	-3	x
COc1ccc(Br)cc1/C=N/NC(=O)c1nc(-c2ccccc2)n2c1CCCCC2	-13	x	x
Cc1cc(C)c2oc(-c3ccc(Cl)c(NC(=O)c4ccc(C#N)cc4F)c3)nc2c1	x	90*	73*
Brc1c(OCCOCCn2cncn2)ccc2ccccc12	4	-37	x
Cc1c(Br)cc(C(=O)OC2CCN(C)CC2)c(C)c1C	8	3	x
CCCCSc1nc(C)cc(C)c1S(=O)(=O)c1ccccc1C	7	x	x
Cc1cc(NCCN2CCOCC2)n2c(nc3ccccc32)c1C#N	20	5	x
CCOc1ccccc1N1CCN(c2nc3ccccc3nc2C(C#N)C(=O)OC)CC1 (centres undefined)	8	6	x
CC(C)=CC(O)C/C(C)=C/COc1ccc2ccc(=O)oc2c1 (centres undefined)	6	x	x
Cc1cc(C)cc(NC(=O)C2CCCN(c3nc(C)cc(C)n3)C2)c1 (centres undefined)	-20	70*	44
Cc1nc(N2CCN(c3ccccc3)CC2)[nH]c(=O)c1Cc1cccc2ccccc12	x	63*	-8
